# Experimental data reported in PubChem BioAssay.
# Tested on: Wnt5a (protein binding on small-molecule microarray)
# Assay: small molecules binding Wnt5a protein – biophysical, small-molecule microarray, 635/667 nm fluorescence, primary screen (AID 1142);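 further: fluorescence read at 667 nm with signal to noise per printed feature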
# Conditions: 635 nm fluorescence, higher = more signal
row,SMILES,composite z-score
1,C=CCOC(=O)[C@@H]1[C@H]2C(=O)O[C@H](c3ccccc3)[C@H](c3ccccc3)N2[C@H](c2ccc(OCCOC(=O)[C@H]3C[C@H]4C(=O)N5CCC[C@H]5C(=O)N4[C@H]3c3ccc(O)cc3)cc2)[C@@]12C(=O)Nc1ccccc12,1.32
2,C[C@@H]1CC[C@H]2C(=O)N3[C@@H](CC[C@@H](C)[C@@H]3c3cccc(N4CCOCC4)c3)C(=O)N2[C@H]1c1cccc(N2CCOCC2)c1,-0.0915
3,COc1ccc(-c2ccccc2[C@@H]2N[C@H](C(=O)O)CC[C@H]2C)cc1,-0.053
4,CN1CCC(CCCO)=CC1C1CC1 (stereo not given),0.0651
5,C=CCC(OC(C)=O)[C@@H]1[C@@H](N(Cc2cc3ccccc3o2)C(=O)c2ccc(C)cc2)c2cc(OCCCO)ccc2N1C(=O)c1ccc2ccccc2n1 (stereo not given in full),-0.0502
6,C[C@H]1COC(=O)[C@H](Cc2ccccc2)NC(=O)[C@@H](C)COC(=O)[C@H](Cc2ccccc2)NC1=O,0.226
7,CCN1C(C)=C(C(=O)OC)[C@@H](c2ccccc2)N2C(=O)[C@@]3(C(=O)OC)O[C@@]12[C@@H]1C(=O)N(c2ccccc2)C(=O)[C@@H]13,0.313
8,CCCC/C=C/[C@H]([C@@H](O)Cc1ccccc1)N(CC#Cc1ccccc1)Cc1ccccc1Br,-0.238
9,Cc1ccc(S[C@]2(C(=O)NCCCN(C)C)CC(=O)N(C3CCCCC3)[C@@H]2c2ccc(CO)cc2I)cc1,-0.056
10,CO[C@@H]1COC(=O)[C@H](C)NC(=O)CC=C[C@@H](C)[C@H](NS(=O)(=O)c2ccc(C)cc2)COC(=O)CC=C[C@@H]1C,0.0543
11,C=CCNC(=O)[C@H]1[C@@H]2C(=O)O[C@@H](c3ccccc3)[C@@H](c3ccccc3)N2[C@@H](c2ccccc2OCCO)[C@]12C(=O)N(C(=O)OCCOC)c1ccc(C#CCC(C(=O)OC)C(=O)OC)cc12,0.302
12,CC(=O)NCCCC[C@@H]1NC(=O)[C@@H]2C[C@H](C(=O)NCCCCCCN(C)C)[C@H](c3ccc(O)cc3)N2C1=O,0.336
13,O=C(NCC(O)CO)[C@]1(Cc2ccccc2)N=C(c2ccc(OCCCO)cc2)O[C@@H]1c1ccccc1 (stereo not given in full),0.454
14,C[C@H]1NC(=O)[C@@H](C)NC(=O)[C@@]23C(=O)N[C@@H](Cc4ccccc4)C2[C@H](C)[C@@]2(C)O[C@H]2C3/C=C/C/C=C\CNC1=O (stereo not given in full),0.0845
15,CC(C)N1CC=CC23O[C@@H]4/C=C\CCCOC(=O)C4[C@H]2C(=O)N(CCO)[C@@H]3C1=O (stereo not given in full),-0.0732
16,C=CC[C@]1(C(=O)O)N=C(c2ccc(OCCCO)cc2)O[C@H]1c1ccccc1,-0.0903
17,CC(C)CNC(=O)[C@@]1(C)c2ccccc2C(=O)N(Cc2ccc(OC(F)(F)F)cc2)[C@H]1c1ccc(CO)cc1,0.12
18,CO[C@H]1COC(=O)[C@H](Cc2ccccc2)NC(=O)CC=C[C@@H](C)[C@H](OC)COC(=O)CC=C[C@@H]1C,0.175
19,C=C(COC)/C(=C/C[C@@H](OC(=O)c1ccncc1)c1ccc(OCCO)cc1)c1cc(C(=O)OC)ccc1OC,0.147
20,CSCC[C@@H]1NC(=O)CC=C[C@@H](C)COC(=O)[C@H](CCSC)NC(=O)CC=C[C@@H](C)COC1=O,0.119
21,O=C1OCC=C[C@H]2OC34C=CCN(Cc5ccccc5)C(=O)[C@H]3N(CCCCCO)C(=O)[C@@H]4[C@@H]12 (stereo not given in full),-0.341
22,Cc1ccc(S[C@]2(C(=O)NCCN3CCOCC3)CC(=O)N(C3Cc4ccccc4C3)[C@@H]2c2ccc(CO)cc2I)cc1,-0.149
23,COC(=O)C[C@H]1O[C@]2(C(=O)N(C)c3ccccc32)[C@@H](C)[C@@H]1[Si](C)(C)c1ccc(OC)cc1,0.259
24,CC/C=C/C(=O)N(C[C@@H]1CCCO1)[C@@H]1CC(C(=O)NCCO)=C[C@H](Oc2c(I)cc(CO)cc2OC)[C@H]1O,-0.0308
25,C=C[C@H](OC)[C@@H](OC(=O)Nc1ccc(SC)cc1)c1ccc(OC)c(O)c1,-0.29
26,CN1C2C=C(c3ccc(CO)cc3)C(C3C(=O)N(C(N)=O)C(=O)C32)C1c1cccs1 (stereo not given),-0.25
27,C=CCN(C(=O)C1N(c2ccc(CCO)cc2)C(=O)C2C(C(=O)O)C3C=CC21O3)C(C)(C)C (stereo not given),-0.505
28,C=CCC1=C[C@H]2[C@H]([C@@H]3C=C[C@]2(CC=C)C(=O)[C@]32CO2)[C@@]2(CO2)C1=O,0.123
29,Cc1ccc(S[C@]2(C(=O)O)CC(=O)N(Cc3ccccc3)[C@@H]2c2ccc(CO)cc2)cc1,0.0167
30,CCCNC(=O)[C@@H]1c2ccccc2C(=O)N(Cc2cc(F)cc(C(F)(F)F)c2)[C@H]1c1ccc(CO)cc1,0.411
